The target of test [1] is Lysosomal acid glucosylceramidase (Homo sapiens) (UniProt P04062). The test can be described thus: Glucocerebrosidase-p2 (AID 348; in the data active means potency below about 10 µM; further: potency means the concentration at half of the fitted maximal effect). As to conditions: purified GBA, blue fluorogenic substrate, 40 min. In short, it runs like this: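 Normal human glucocerebrosidase (0.2 nM) with blue fluorogenic substrate (80 uM final) in citrate/phosphate pH 5.9 with 10mM sodium taurocholate, 0.01% tween-20; 40 min RT, NaOH/glycine stop; fluorescence Ex 365/Em 440; AC50 from a titration from 0.6 nM upwards.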
Chain of Lysosomal acid glucosylceramidase (Homo sapiens) (P04062 whole entry, looked up): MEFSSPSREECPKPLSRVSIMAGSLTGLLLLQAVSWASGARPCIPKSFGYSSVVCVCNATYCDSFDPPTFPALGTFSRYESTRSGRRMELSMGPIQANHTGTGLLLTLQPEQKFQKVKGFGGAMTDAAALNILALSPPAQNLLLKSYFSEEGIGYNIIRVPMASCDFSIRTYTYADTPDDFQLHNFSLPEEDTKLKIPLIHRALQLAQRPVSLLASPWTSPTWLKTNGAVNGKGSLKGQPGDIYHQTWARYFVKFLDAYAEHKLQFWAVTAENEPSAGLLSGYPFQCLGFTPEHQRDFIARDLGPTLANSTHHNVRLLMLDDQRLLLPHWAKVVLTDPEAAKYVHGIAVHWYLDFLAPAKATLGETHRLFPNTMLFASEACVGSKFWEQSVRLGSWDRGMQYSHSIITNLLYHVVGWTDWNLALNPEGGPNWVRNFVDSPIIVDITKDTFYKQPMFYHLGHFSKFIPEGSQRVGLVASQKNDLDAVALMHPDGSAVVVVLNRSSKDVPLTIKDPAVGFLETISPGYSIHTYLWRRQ

The nature of test [2]: AP1 Signaling Pathway (AID 357; active means well fitted curve in either direction with a large enough effect, not every such curve was filed as active;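 further: ME-180 reporter cells stimulated with EGF at its EC50 level; on the % scale 0 is the no-effect control and ±100 the full control effect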). As to conditions: ME-180 AP-1-bla reporter, EGF-induced, beta-lactamase ratio, 5 h; at 7.69 µM (top of the series) unless noted. The essentials: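 In this screen, ME-180 cells in Opti-MEM with 0.5% dialyzed FBS received EC50 EGF and compound titrations for 5 h. AP-1 reporter beta-lactamase was detected via CCF4 ratio, giving AC50 for positive and negative modulators.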

The target of test [3] is Cytochrome P450 1A2 (Homo sapiens) (UniProt P05177). The test can be described thus: p450-cyp1a2 (AID 410; calls by dose curve; further: potency means the concentration at half of the fitted maximal effect). To be noted: recombinant CYP1A2, luciferin-ME demethylation, luminescence; series mostly up to 57 µM. The essentials: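 20nM CYP1A2, 100uM Luciferin-ME (=Km), 100mM KPO4; cpd 10 min RT; +NADPH regen, 60 min RT; stop/detect 20 min; luminescence. Normalized to furafylline 57 uM = full inhibition.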
Chain of Cytochrome P450 1A2 (Homo sapiens) (P05177 whole entry, looked up): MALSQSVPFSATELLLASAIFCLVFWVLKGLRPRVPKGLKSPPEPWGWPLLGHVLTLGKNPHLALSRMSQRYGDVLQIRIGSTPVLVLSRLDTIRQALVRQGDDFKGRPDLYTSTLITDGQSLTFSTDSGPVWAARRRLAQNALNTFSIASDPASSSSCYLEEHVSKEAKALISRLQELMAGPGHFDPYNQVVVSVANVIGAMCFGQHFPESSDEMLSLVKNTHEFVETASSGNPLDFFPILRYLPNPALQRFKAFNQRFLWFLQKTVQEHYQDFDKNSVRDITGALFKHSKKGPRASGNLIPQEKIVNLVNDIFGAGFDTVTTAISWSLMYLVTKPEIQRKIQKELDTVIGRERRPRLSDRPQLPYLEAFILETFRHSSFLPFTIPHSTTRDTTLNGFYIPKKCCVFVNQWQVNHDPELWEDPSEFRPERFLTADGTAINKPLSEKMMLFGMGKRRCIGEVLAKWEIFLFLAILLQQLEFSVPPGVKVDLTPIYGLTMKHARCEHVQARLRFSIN

Test [4] is described as follows: NFAT Signaling Pathway (AID 444; active means well fitted curve in either direction with a large enough effect, not every such curve was filed as active;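 further: carbachol stimulus at about its EC50 of 1 µM final; on the % scale 0 is the no-effect control and ±100 the full control effect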). As to conditions: Jurkat NFAT-bla M1, carbachol, beta-lactamase ratio, 5 h; at 7.69 µM (top of the series) unless noted. The essentials: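 Jurkat cells with NFAT-driven β-lactamase reporter and co-expressed M1 receptor, stimulated with carbachol (final 1 uM, ~EC50), compound titration, 5 h at 37 °C. CCF4 loaded 1 h at RT; 460/530 nm ratio gave %activity and AC50.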

Test [5] can be described thus: Stat Signaling Pathway (AID 446; active means well fitted curve in either direction with a large enough effect, not every such curve was filed as active;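 further: ME-180 cervical cancer cells given 40 pM IL-6 alongside compound; SIE-controlled beta-lactamase reporter measured as 460/530 nm FRET emission ratio; on the % scale 0 is the no-effect control and ±100 the full control effect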). To be noted: ME-180 (cervical carcinoma) SIE beta-lactamase reporter, IL-6 stimulated, 5 h; at 7.69 µM (top of the series) unless noted. In short, it runs like this:
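Normalization used AC90 stimulation (300 pM IL-6) and AC90 inhibition (125 nM pan-JAK inhibitor at 40 pM IL-6). The underlying signal is SIE-driven beta-lactamase in ME-180 cells after 5 h IL-6 exposure with compound.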

In test [6] the target is Glucocorticoid receptor (Homo sapiens) (UniProt P04150). The test can be described thus: GR-GFP Redistribution (AID 450;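 active means compounds whose dose series gives a full or clear partial fitted curve of increased nuclear translocation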; further: potency means the concentration at half of the fitted maximal effect). As to conditions: U2OS GR-GFP nuclear translocation, laser cytometry, 2 h.
Chain of Glucocorticoid receptor (Homo sapiens) (P04150 whole entry, looked up, the tested form may be a part): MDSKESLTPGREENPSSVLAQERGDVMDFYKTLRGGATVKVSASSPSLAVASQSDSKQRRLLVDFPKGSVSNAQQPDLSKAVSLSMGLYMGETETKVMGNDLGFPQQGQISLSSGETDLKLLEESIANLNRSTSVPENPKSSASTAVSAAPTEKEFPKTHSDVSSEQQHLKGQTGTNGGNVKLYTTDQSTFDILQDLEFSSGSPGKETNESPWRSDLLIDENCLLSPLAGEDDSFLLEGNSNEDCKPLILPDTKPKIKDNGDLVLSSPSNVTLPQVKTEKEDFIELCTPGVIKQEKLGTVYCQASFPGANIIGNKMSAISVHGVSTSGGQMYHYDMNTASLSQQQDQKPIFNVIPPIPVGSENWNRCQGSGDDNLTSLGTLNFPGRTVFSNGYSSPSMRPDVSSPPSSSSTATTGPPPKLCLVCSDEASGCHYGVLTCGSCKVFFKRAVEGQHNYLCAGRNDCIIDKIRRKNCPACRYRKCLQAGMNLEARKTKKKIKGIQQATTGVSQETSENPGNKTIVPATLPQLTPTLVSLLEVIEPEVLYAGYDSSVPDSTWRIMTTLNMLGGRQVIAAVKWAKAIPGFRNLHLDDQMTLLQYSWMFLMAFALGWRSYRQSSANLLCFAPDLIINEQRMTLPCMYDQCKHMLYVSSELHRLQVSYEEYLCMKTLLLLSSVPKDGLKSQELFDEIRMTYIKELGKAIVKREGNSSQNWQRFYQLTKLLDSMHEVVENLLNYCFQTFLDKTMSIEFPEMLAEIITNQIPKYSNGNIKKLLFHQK
Test [7] shares this target. The test can be described thus: GR-EFC Redistribution (AID 451; calls by dose curve; further: potency means the concentration at half of the fitted maximal effect). As to conditions: CHO-K1 GR-EFC translocation, beta-gal luminescence, 2 h. The essentials: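 CHO-K1 cells expressing nuclear EA and GR-ED fragments of b-gal; compounds titrated up to 46 uM final, 2 h at 37 C. GR nuclear translocation read as complemented b-gal luminescence after 1 h RT detection.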
Test [8] has as its target Mitogen-activated protein kinase 10 (Mus musculus) (UniProt Q61831). The test can be described thus: JNK3 AlphaScreen Assay (AID 530; active means well fitted curve in either direction with a large enough effect, not every such curve was filed as active;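 further: kinase came from lysate of stimulated human HepG2 cells; signal reports phosphorylation of biotinylated GST-cJun 1-79 at Ser73 with 10 µM ATP; on the % scale 0 is the no-effect control and ±100 the full control effect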). To be noted: JNK3 lysate, c-Jun phosphorylation; series mostly up to 57.1 µM. The essentials: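 HepG2 lysate (IL-1b/TNFa pre-activated) + biotin-GST-cJun 1-79 + anti-pSer73 cJun; cpd titration, 15 min RT; ATP 10 uM start; Tris pH 7.6, MgCl2, DTT, vanadate; beads in EDTA buffer; AlphaScreen.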
Background: Alpha assays give light when donor and acceptor beads are brought close together.

Test [9] addresses 3',5'-cyclic-AMP phosphodiesterase 4B (Homo sapiens) (UniProt Q07343). The test can be described thus: qHTS Assay for Inhibitors of PDE-IV (AID 607; active means well fitted activation curve with a large enough effect in the main read-out, with a control signal flat, not every such curve was filed as active; further: % of control where 0% means no effect). As to conditions: HEK293 ACTOne CNG channel cells, membrane potential fluorescence; series mostly up to 22.9 µM. In short, it runs like this:
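HEK293 ACTOne cells with CNG channel (1000/well), endogenous PDE4; membrane potential dye, compounds up to 22.9 uM final. Fluorescence Ex 535/Em 590; RO 20-1724 (100 uM final) as reference.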
A general note: qHTS replaces the single test concentration by a dilution series.

Test [10] concerns the target Cytochrome P450 3A4 (Homo sapiens) (UniProt P08684). The test can be described thus: qHTS Assay for Inhibitors and Substrates of Cytochrome P450 3A4 (AID 884). Further: on the % scale 0 is the no-effect control and ±100 the full control effect; nearly all actives have a fitted effect of over 50% in size. To be noted: recombinant CYP3A4, Luciferin-PPXE luminescence; series mostly up to 57.1 µM. The essentials: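 Luminescent readout of luciferin produced by CYP3A4 (20 nM) dealkylation of Luciferin-PPXE, 25 uM (its KM). NADPH-driven reaction ran 60 min at RT after 10 min compound preincubation; data scaled to 57 uM ketoconazole as 100% inhibition.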

A short description of test [11]: qHTS Assay for Lipid Storage Modulators (AID 1519; calls by dose curve). As to conditions: Drosophila S3 cells, BODIPY lipid droplet/cell ratio, laser cytometry, cells loaded with oleic acid; for activity change, negative = inhibition: at 57.5 µM (top of the series). The essentials: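 Cells seeded at 5,000 per well were treated with compounds over a concentration series and loaded with oleic acid (400 uM, as added). Lipid droplet fluorescence (488 nm excitation, 500-530 nm channel) was read by laser-scanning cytometry and normalized to 20 uM Triacsin C.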

The target of test [12] is Dual specificity protein kinase CLK4 (Homo sapiens) (UniProt Q9HAZ1). The test can be described thus: qHTS Assay for Inhibitors of CDC-like Kinase 4 (Kinase-Glo Assay) (AID 1770). Further: on the % scale 0 is the no-effect control and ±100 the full control effect; nearly all actives have a fitted effect of over 65% in size. To be noted: recombinant Clk4, Kinase-Glo ATP depletion luminescence; series mostly up to 66.7 µM. The essentials: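 Substrate mix (RS peptide 100 uM, ATP 1 uM) dispensed, compound pinned in, then Clk4 added to 25 nM final. Incubated 4.5 h at RT; Kinase-Glo reagent added, luminescence read after 5 min.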
Chain of Dual specificity protein kinase CLK4 (Homo sapiens) (Q9HAZ1 whole entry, looked up): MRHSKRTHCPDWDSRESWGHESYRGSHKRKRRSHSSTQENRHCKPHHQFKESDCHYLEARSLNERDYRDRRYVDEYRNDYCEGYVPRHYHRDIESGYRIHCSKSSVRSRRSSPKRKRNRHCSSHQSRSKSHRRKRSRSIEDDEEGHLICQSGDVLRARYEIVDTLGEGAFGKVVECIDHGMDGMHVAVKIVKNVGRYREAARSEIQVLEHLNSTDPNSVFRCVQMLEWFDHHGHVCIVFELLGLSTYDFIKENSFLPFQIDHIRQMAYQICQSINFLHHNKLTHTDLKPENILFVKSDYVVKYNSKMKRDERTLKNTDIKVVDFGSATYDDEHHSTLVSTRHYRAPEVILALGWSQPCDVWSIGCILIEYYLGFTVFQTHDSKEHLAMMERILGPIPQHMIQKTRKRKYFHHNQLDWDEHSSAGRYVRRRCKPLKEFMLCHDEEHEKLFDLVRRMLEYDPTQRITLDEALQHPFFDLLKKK

The target is the same in test [13]. The test can be described thus: qHTS Assay for Inhibitors of CDC-like Kinase 4 (ADP-Glo Assay) (AID 1771). Further: on the % scale 0 is the no-effect control and ±100 the full control effect; nearly all actives have a fitted effect of over 70% in size. To be noted: recombinant CLK4, ADP-Glo luminescence; series mostly up to 80 µM. In short, it runs like this:
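25 nM Clk4, 100 uM RS peptide, 1 uM ATP (final); 2 mM MgCl2, 0.5 mM EGTA, 2.5 mM DTT, 0.01% Triton X-100; 1 hr RT. ADP-Glo readout: ATP depletion 45 min, conversion/luciferase 30 min, luminescence.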

Test [14] shares this target. The test can be described thus: qHTS Assay for Inhibitors of CDC-like Kinase 4 (ADP-FP Assay) (AID 1795).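 Further: recombinant human CLK4 phosphorylating RS repeat peptide at 1 µM ATP; on the % scale 0 is the no-effect control and ±100 the full control effect; nearly all actives have a fitted effect of over 60% in size.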 To be noted: Transcreener ADP fluorescence polarization; series mostly up to 50 µM. In short, it runs like this:
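Clk4 6.25 nM; RS peptide 100 uM; ATP 1 uM; 25 mM Tris pH 7.5, 10 mM MgCl2; 1 h reaction. ADP detected via antibody/orange tracer FP displacement; TG003 positive control.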

The target of test [15] is Ubiquitin carboxyl-terminal hydrolase 1 (Homo sapiens) (UniProt O94782). The test can be described thus: Inhibitors of USP1/UAF1: Pilot qHTS (AID 504865).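 Further: rhodamine fluorescence freed from ubiquitin-rhodamine substrate followed over time; top concentration of the series differs between compounds; on the % scale 0 is the no-effect control and ±100 the full control effect; nearly all actives have a fitted effect of over 35% in size.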 To be noted: purified USP1/UAF1, Ub-rhodamine cleavage fluorescence; series mostly up to 54.9 µM. In short, it runs like this: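 In 50mM HEPES pH 7.8 containing 0.5mM EDTA, 1mM TCEP, 0.1 mg/ml BSA and 0.01% Tween-20, 1nM USP1/UAF1 is exposed to compound for 15 min, then Ub-Rho (150nM final) is added and fluorescence is read over time.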
Chain of Ubiquitin carboxyl-terminal hydrolase 1 (Homo sapiens) (O94782 whole entry, looked up): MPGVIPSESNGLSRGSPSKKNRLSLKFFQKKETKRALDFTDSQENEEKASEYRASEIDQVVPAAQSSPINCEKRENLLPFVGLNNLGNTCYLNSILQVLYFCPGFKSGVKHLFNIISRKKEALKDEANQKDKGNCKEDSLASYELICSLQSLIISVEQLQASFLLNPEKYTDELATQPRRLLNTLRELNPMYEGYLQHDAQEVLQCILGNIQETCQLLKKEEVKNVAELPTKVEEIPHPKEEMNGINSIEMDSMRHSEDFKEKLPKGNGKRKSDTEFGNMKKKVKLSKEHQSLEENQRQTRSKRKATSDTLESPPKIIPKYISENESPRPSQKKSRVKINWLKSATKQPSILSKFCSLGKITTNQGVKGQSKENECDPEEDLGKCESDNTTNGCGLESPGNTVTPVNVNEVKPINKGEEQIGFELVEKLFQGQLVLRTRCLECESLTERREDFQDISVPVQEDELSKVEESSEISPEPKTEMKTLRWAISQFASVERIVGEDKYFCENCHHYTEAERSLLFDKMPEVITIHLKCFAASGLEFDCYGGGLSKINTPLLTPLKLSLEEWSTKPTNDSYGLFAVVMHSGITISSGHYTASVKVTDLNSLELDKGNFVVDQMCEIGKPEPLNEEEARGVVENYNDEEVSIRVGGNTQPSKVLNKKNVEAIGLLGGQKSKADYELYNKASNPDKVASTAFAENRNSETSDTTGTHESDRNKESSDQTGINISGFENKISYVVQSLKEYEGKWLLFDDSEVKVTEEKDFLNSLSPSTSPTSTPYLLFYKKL

The nature of test [16]: NCATS anti-infectives library activity on HEK293 viability as a counter-qHTS vs the C. elegans viability qHTS (AID 1745854). Further: on the % scale 0 is the no-effect control and ±100 the full control effect. To be noted: HEK293 viability counter-screen; series mostly up to 41.8 µM. In short, it runs like this: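 CellTiter-Glo luminescence, read on a CCD imager, scored viability of HEK293 cells after 24 hr compound exposure at 37C. Library tested in several concentrations, 1:5 steps, up to 41.7 uM; digitonin served as control.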

[17] abbreviates: measured here: cell count channel max response.
The mark [18] stands for this setting: measured here: lipid channel max response.

Inconclusive results are not listed. Active and inactive are the calls of the source. Unless noted, the call rests on the fitted dose curve; in most records, active means well fitted curve in the direction sought with a large enough effect; inconclusive means small, poorly fitted or top-dose-only effect, or another doubt; inactive means no such curve, though single readings can be large; an effect the other way counts as inactive or inconclusive. Where only a bound is given, the exact number is not on record here.

The record followed here is PubChem BioAssay (NCATS).

Chain of 3',5'-cyclic-AMP phosphodiesterase 4B (Homo sapiens) (Q07343 whole entry, looked up): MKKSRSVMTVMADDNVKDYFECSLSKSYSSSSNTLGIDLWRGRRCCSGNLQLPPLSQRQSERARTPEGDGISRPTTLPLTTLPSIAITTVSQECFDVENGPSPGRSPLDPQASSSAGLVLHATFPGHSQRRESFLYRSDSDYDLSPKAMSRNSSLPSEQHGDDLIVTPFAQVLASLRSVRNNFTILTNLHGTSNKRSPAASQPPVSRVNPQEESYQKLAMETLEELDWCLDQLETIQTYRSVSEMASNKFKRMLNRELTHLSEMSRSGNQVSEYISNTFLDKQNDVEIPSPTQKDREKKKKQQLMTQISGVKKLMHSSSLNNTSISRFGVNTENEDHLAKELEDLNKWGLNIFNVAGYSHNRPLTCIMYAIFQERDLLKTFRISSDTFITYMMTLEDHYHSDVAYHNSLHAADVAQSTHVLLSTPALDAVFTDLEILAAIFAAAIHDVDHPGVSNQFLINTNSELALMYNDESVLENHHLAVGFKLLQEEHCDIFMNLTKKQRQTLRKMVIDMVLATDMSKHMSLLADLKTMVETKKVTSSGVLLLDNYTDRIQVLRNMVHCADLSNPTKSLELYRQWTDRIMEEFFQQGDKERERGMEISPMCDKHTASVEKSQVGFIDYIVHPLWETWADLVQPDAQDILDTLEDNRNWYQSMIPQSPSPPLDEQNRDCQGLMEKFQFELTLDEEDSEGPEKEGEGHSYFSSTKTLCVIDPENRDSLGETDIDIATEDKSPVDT
Chain of Cytochrome P450 3A4 (Homo sapiens) (P08684 whole entry, looked up): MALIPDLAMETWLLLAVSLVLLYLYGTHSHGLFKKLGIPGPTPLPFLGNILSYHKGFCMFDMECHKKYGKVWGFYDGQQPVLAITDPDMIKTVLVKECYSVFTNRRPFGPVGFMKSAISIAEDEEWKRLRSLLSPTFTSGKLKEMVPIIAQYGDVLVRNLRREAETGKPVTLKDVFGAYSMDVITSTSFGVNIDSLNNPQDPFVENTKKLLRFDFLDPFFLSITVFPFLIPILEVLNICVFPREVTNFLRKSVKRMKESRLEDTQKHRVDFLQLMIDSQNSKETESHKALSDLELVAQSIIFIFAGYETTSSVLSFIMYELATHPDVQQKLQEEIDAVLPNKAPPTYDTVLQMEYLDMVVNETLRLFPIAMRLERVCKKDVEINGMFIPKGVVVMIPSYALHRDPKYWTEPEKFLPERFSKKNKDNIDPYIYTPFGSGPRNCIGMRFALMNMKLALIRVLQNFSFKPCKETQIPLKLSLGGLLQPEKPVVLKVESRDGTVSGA

As to `CN1CCN(c2ncc3nc(-c4ccc(F)cc4)c(=O)n(C4CC4)c3n2)CC1`, the Potency in test [1] was > 11.4 µM (inactive); in [3], 12.6 µM (active); in test [6], > 9.22 µM (inactive); in test [7], > 46 µM (inactive). Further, the activity change, negative = inhibition was 9.67% (inactive) in test [2], 24.4% (inactive) in test [4] and -0.731% (inactive) in test [11]. For the same molecule, the activity, negative = inhibition in test [5] is 18.6% (inactive). Further, the Potency result in [8], in test [9], in [10], in test [12], in [13] and in [14] was “inactive” in each case. The Potency result in test [15] was “inactive”. Also, the values for the max response in [11] (setting [17]) and in test [11] (setting [18]) were 7.24% and 4.22%, respectively.

For `COc1ccc(/C=C/C(=O)O)cc1OC`, the activity change, negative = inhibition in test [11] is 14.6% (inactive). For the same molecule, the max response in test [11] (setting [17]) turned out to be 4.45%; in test [11] (setting [18]), 26.5%. Also, in test [16], the outcome was inactive.
